A selection: hits, their analogues and other compounds. The true share with any hit is near 18%.
RORgamma inh: qHTS for inhibitors of ROR gamma transcriptional activity; Nuclear receptor ROR-gamma (Mus musculus), P51450; Drosophila S2 Gal4-RORgamma UAS-luciferase reporter, 20 h; Potency, µM (highest dose often 53.6 µM), for the others: top-dose activity change, negative = inhibition, usual class: inhibitors; 310,000 tested, 5.4% active; AID 2551, 2010; note: potency is the fitted concentration of half-maximal effect; nearly all actives have a fitted effect of over 60% in size
Target sequence (P51450 whole entry, looked up, the tested form may be a part): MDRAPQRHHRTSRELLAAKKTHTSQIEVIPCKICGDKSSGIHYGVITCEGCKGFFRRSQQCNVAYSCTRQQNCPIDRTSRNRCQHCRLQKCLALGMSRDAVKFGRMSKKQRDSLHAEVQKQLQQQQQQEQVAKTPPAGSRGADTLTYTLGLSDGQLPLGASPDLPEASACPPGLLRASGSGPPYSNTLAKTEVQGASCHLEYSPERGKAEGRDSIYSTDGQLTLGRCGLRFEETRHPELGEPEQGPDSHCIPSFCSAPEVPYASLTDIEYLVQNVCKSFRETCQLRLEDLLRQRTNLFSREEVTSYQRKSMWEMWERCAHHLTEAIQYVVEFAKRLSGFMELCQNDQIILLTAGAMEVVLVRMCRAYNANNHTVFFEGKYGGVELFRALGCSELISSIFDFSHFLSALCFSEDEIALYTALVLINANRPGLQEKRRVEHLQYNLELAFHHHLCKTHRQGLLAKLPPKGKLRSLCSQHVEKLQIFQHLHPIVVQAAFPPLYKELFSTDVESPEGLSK
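A Gal4/UAS one-hybrid system in insect cells: metallothionein-promoter Gal4–ROR gamma fusion plus Photinus luciferase reporter. Copper sulfate 700 uM final, 20 hr ambient incubation, luminescent detection after 10 min with reagent.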
VP16 counter: VP16 counterscreen qHTS for inhibitors of ROR gamma transcriptional activity. Drosophila S2 Gal4-VP16 UAS-luciferase, luminescence, 20 h. Potency, µM (series often up to 53.6 µM), inactives show at the top dose activity, negative = inhibition, hits mostly inhibitors. 310,000 tested, 3.5% active;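 note: Gal4-VP16 expression switched on by copper sulfate through the metallothionein promoter; potency is the fitted concentration of half-maximal effect; nearly all actives have a fitted effect of over 50% in size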
DT40 TDP1 no CPT: qHTS for Inhibitors of human tyrosyl-DNA phosphodiesterase 1 (TDP1): qHTS in cells in absence of CPT; 420,000 tested, 15% active; AID 686978, 2013; Potency, µM (doses to about 46.2 µM), for the others: top-dose activity change, negative = growth inhibition, hits mostly inhibitors; DT40 Tdp1-/- hTDP1 cells, no CPT, ATP luminescence, 48 h; note: potency is the fitted concentration of half-maximal effect; nearly all actives have a fitted effect of over 55% in size
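No-CPT arm: Tdp1-/-;hTDP1 DT40 cells (400/well) plus compounds, incubated ≥48 hr at 37 °C. Readout CellTiter-Glo luminescence.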
LDHA inh: qHTS assay for inhibitors of human lactate dehydrogenase. L-lactate dehydrogenase A chain (Homo sapiens), P00338. purified LDHA, NADH/diaphorase-resazurin fluorescence; active compounds read low. activity change, % (values are at about 110 or 230 µM). 480,000 tested, 0.15% active. AID 1347041, 2019; in the data active = activity change below about -30%; inconclusive = mostly about -25% to -30%;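 note: plate controls were DMSO wells for no effect and wells without enzyme for full effect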
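LDH5 2 nM; NADH 0.06 mM, pyruvate 0.2 mM; 200 mM Tris pH 7.4, EDTA, Tween-20; 5 min RT. Detection: diaphorase 0.133 mg/mL + resazurin 37 µM, fluorescence ex540/em590 at 0 and 20 min; normalized to enzyme-free and DMSO wells.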
IL-1B inflam inh: qHTS for Inhibitors of Inflammasome Signaling: IL-1-beta AlphaLISA Primary Screen; THP-1 LPS/ATP IL-1B secretion, AlphaLISA, 16 h; active compounds read low; activity change, % at 57.5 µM; 360,000 tested, 4.7% active; AID 743279, 2014; in the data active = activity change below about -50%; inconclusive = mostly about -30% to -49%
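Secreted IL-1B measured by AlphaLISA bead assay after 16 h compound exposure of THP-1 cells; compounds (final up to 57.5 uM) added 1 h before LPS (250 ng/mL) and ATP (1.25 mM) stimulation; lower signal means less secretion.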
TDP1 cell CPT: qHTS for Inhibitors of human tyrosyl-DNA phosphodiesterase 1 (TDP1): qHTS in cells in presence of CPT. chicken DT40 Tdp1-/-;hTDP1 cells + 20 nM CPT, ATP luminescence, 48 h. Potency, µM (titrated, usually from 46.2 µM), inactives show top-dose activity change, negative = growth inhibition, hits mostly inhibitors. 420,000 tested, 12% active. AID 686979, 2013; note: potency is the fitted concentration of half-maximal effect; nearly all actives have a fitted effect of over 55% in size
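Chicken DT40 Tdp1-/- cells complemented with human TDP1, 400 cells/well, exposed to compounds plus 20 nM camptothecin for at least 48 h at 37 C; viability read as ATP content by CellTiter-Glo luminescence.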
Active calls of the source: *; ? = inconclusive; . = not tested or not shown. Unless noted, calls come from the whole dose curve; as a rule, active = well fitted curve in the direction sought with a large enough effect; inconclusive = small, poorly fitted or top-dose-only effect, or another doubt; inactive = no such curve, though single readings can be large; an effect the other way counts as inactive or inconclusive. Unless noted, % is set by controls: 0 for no effect and ±100 for the full control effect.

SMILES	RORgamma inh	VP16 counter	DT40 TDP1 no CPT	LDHA inh	IL-1B inflam inh	TDP1 cell CPT
CCOC(=O)C1(Cc2cccc(Cl)c2)CCCN(C(=O)c2ccoc2C)C1 (stereo unspecified)	24%	-6%	18µM*	0	-101*	21µM*
CCC(C)NC(=O)C1c2ccccc2C(=O)N1Cc1cc(OC)ccc1OC (stereo unspecified)	-4%	6%	-16%	-9	1	-12%
COC(=O)c1ncoc1-c1ccccc1C(=O)N1CCN(c2cccc(OC)c2)CC1	.	.	.	-1	.	.
O=S(=O)(c1cccc(C(F)(F)F)c1)N1CCC(c2nc3ccccc3[nH]2)CC1	-1%	-7%	23µM*	6	-18	?
COc1ccc(OC(C)C(=O)N2CCc3ccccc3C2)cc1 (stereo unspecified)	2%	12%	21µM*	-3	35	?
Cc1ccc(-c2csc(NC(=O)c3ccc4c(=O)n5c(nc4c3)CCCCC5)n2)cc1	?	-9%	13µM*	2	0	10µM*
COc1ccccc1NS(=O)(=O)c1cccc(C(=O)N2CCN(C/C=C/c3ccccc3)CC2)c1	2%	2%	21µM*	-2	-1	21µM*
CCC(C)c1ccc(NC(=S)Nc2ccc(N(CC)CC)cc2)cc1 (stereo unspecified)	.	.	.	28	.	.
CN(CC(=O)N1CCN(Cc2ccccc2)CC1)C(=O)Cc1ccc(Cl)c(Cl)c1	.	.	15µM*	-9	-13	?
CC(=O)Nc1ccc(SCCCC(=O)c2cccs2)cc1	.	.	.	3	.	.
CC(C)(C)C(=O)C1C(C(C)(C)C)=CC(c2ccccc2)=CC1(C)c1ccccc1 (stereo unspecified)	.	.	.	6	.	.
Cc1oc2cc(OC(C)C(=O)Nc3ccc(N4CCOCC4)cc3)ccc2c(=O)c1-c1ccccc1 (stereo unspecified)	.	.	.	9	.	.
Cn1c(SCc2ccc(Br)cc2)nc2c(c1=O)SCC2	?	?	16µM*	-5	14	18µM*
O=C(NC(=S)Nc1nc(-c2ccc(Br)cc2)cs1)c1ccco1	2.8µM*	8%	?	-4	7	-18%
CN(c1ccc(F)cc1)S(=O)(=O)c1ccc(Cl)c(C(=O)OCC(=O)NCc2ccco2)c1	43%	6%	?	1	13	-7%
O=C(NCCN1CCN(c2ccccc2F)CC1)c1cccn2c(=O)c3ccccc3nc12	-25%	4%	16µM*	-6	8	?
CCCN1C(=O)/C(=C2\SC(N3CCCCC3)=NC2=O)c2ccccc21	-20%	-13%	18µM*	-1	-55*	?
CCOc1ccc(N(CC(=O)Nc2cccc(N(C)S(C)(=O)=O)c2)S(=O)(=O)c2ccccc2)cc1	21%	-13%	?	2	-14	21µM*
CCCCSc1ncnc2c1c(-c1ccccc1)cn2-c1cccc(F)c1	.	.	-8%	-1	.	-10%
CCCCCN1CCN(c2nc3c(c(=O)[nH]c(=O)n3C)n2Cc2ccc(Br)cc2)CC1	.	.	.	-3	.	.
Cc1ccc(OCC(=O)Nc2cc(C(=O)O)cc(C(=O)O)c2)cc1C	2%	-11%	?	-9	25	6.5µM*
Cc1ccc(S(=O)(=O)CCc2ccccc2Cl)cc1C	.	.	.	-2	.	.
CCN1CCN(/C=N/c2nc3c(s2)CCCC3)CC1	8.9µM*	7.1µM*	-14%	7	0	-9%
O=[N+]([O-])c1cccc(S(=O)(=O)Nc2nc3ccccc3nc2Nc2cccc(S(=O)(=O)N3CCCCC3)c2)c1	?	11µM*	?	-5	-21	?
CCOc1ccc(NC(=O)c2ccccn2)cc1	7.1µM*	4.5µM*	13µM*	-8	-4	-45%
SMILES	RORgamma inh	VP16 counter	DT40 TDP1 no CPT	LDHA inh	IL-1B inflam inh	TDP1 cell CPT
COc1ccc(-c2cc(C(F)(F)F)nc(S(C)(=O)=O)n2)cc1	13µM*	8.9µM*	3.3µM*	-9	-102*	2.6µM*
CC1=CC(=O)C(C(C)C)=C/C1=C(\c1cc(C(C)C)c(OP(=O)(O)O)cc1C)c1ccccc1C(=O)O	1%	-1%	21µM*	-2	25	?
COc1ccc(CC(N)c2csc(Nc3ccccn3)n2)cc1 (stereo unspecified)	.	.	26µM*	1	-50*	23µM*
CCc1nc(N2CCN(CCO)CC2)c(C#N)c2c1CCCC2	.	.	.	-5	.	.
Cc1cc(C)n(-c2nc(NCCC(C)C)c3c4c(sc3n2)COC(C)(C)C4)n1	0.63µM*	-12%	16µM*	3	-2	9.2µM*
Cc1csc(C(C#N)C(=O)CSc2ccc3c(c2)OCCO3)n1 (stereo unspecified)	.	.	.	1	.	.
O=S(=O)(c1cccc(-c2csc(-c3ccccc3)n2)c1)N1CCOCC1	-5%	-1%	?	-1	-21	-27%
CCC(=O)NC(=S)Nc1cccc(NC(=O)c2ccc(Cl)cc2Cl)c1	2.8µM*	6.3µM*	-29%	-8	-18	?
CC(C)(C)CC(C)(C)NC(=O)C1CNC(=O)C1 (stereo unspecified)	.	.	.	-8	.	.
COc1cccc(OC)c1C(=O)Nc1nc2cc3c(cc2s1)OCO3	-36%	-18%	11%	-1	-3	7%
CC(=O)Nc1cccc(C(C)NC(=O)NC(C)c2cccc(F)c2)c1 (stereo unspecified)	.	.	.	-2	.	.
O=C(CN1N=C(c2ccccc2)c2cc(Cl)ccc2S1(=O)=O)Nc1ccc(F)cc1F	.	.	.	7	.	.
Cn1c(C(=O)N2CCN(c3ccc(Cl)cc3)CC2)cc2c(=O)[nH]c3ccccc3c21	44%	-11%	21µM*	-1	?	?
C=CCC(CC(O)COCCC)C(=O)NNC(=S)Nc1ccccc1 (stereo unspecified)	0.28µM*	0.79µM*	2.3µM*	-9	-6	4.6µM*

From PubChem BioAssay
